Measured values as given in PubChem BioAssay.
Activity calls are given as the source filed them.

How the values were obtained:
[1] = compound effects on differentiated 3T3-L1 adipocyte viability – cell-based, 3T3-L1 adipocytes, calcein-AM fluorescence, 48 h, basal, profiling panel (AID 1163); conditions: 3T3-L1 adipocytes viability, higher = more signal
[2] = compound effects on hepatocellular carcinoma cell viability – HepG2, calcein-AM fluorescence, 48 h, basal, profiling panel (AID 1164); conditions: higher = more signal
[3] = compound effects on multiple myeloma cell viability – MM1S, calcein-AM fluorescence, 48 h, basal, profiling panel (AID 1165); conditions: higher = more signal
[4] = calcein-AM signal in unstimulated myeloma cells – cell-based, calcein-AM fluorescence, 48 h, PK04 Diversity Set, profiling panel (AID 1166); conditions: RPMI8226 myeloma viability, higher = more signal;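 further: cells grown under basal conditions without added stimulus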
[5] = JC-1 mitochondrial signal, unstimulated HepG2 cells – cell-based, JC-1 fluorescence, 24 h, 100 nL compound, profiling panel (AID 1167); conditions: HepG2 mitochondrial potential, higher = more signal
[6] = JC-1 mitochondrial signal, unstimulated adipocytes – cell-based, JC-1 fluorescence, 3T3-L1 adipocytes, 24 h, 100 nL compound, profiling panel (AID 1168); conditions: JC-1 mitochondrial fluorescence, higher = more signal, called active from +8 up or from −8 down
[7] = JC-1 mitochondrial signal, unstimulated myeloma cells – cell-based, JC-1 fluorescence, RPMI8226, 24 h, 100 nL compound, profiling panel (AID 1169); conditions: JC-1 mitochondrial potential fluorescence, higher = more signal
[8] = JC-1 mitochondrial signal, unstimulated MM1S myeloma – cell-based, JC-1 fluorescence, 24 h, 100 nL compound, profiling panel (AID 1170); conditions: MM1S mitochondrial potential, higher = more signal
[9] = resazurin metabolic signal in A549 cells – cell-based, resazurin fluorescence, 24 h, PK04 Diversity Set, profiling panel (AID 1171); conditions: A549 viability, higher = more signal, called active from +8 up or from −8 down
[10] = resazurin metabolic signal in HepG2 cells – cell-based, resazurin fluorescence, 24 h, PK04 Diversity Set, profiling panel (AID 1172); conditions: HepG2 viability, higher = more signal
[11] = budding yeast growth changes without added modifier – OD600, strain BY4716, 24 h, basal condition, primary screen (AID 1173); conditions: S. cerevisiae BY4716 growth, OD600, 24 h; higher = more signal, called active from +8 up or from −8 down
[12] = viability profiling in MM1S myeloma cells – cell-based, resazurin fluorescence, basal, 24 h, PK04 Diversity Set, profiling panel (AID 1174); conditions: higher = more signal, called active from +8 up or from −8 down
[13] = molecular target: Dihydroorotate dehydrogenase (quinone), mitochondrial (Plasmodium falciparum (isolate 3D7)) (UniProt Q08210); assay: inhibition of P. falciparum DHODH – biochemical, C-terminal His tag, absorbance 600 nm, primary screen (AID 1175); conditions: PfDHODH enzyme, DCIP absorbance 600 nm; higher = more signal, called active from +8 up or from −8 down;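 further: recombinant parasite enzyme with a five histidine tag at its C terminus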
Dihydroorotate dehydrogenase (quinone), mitochondrial (Plasmodium falciparum (isolate 3D7)), sequence (Q08210 whole entry, looked up): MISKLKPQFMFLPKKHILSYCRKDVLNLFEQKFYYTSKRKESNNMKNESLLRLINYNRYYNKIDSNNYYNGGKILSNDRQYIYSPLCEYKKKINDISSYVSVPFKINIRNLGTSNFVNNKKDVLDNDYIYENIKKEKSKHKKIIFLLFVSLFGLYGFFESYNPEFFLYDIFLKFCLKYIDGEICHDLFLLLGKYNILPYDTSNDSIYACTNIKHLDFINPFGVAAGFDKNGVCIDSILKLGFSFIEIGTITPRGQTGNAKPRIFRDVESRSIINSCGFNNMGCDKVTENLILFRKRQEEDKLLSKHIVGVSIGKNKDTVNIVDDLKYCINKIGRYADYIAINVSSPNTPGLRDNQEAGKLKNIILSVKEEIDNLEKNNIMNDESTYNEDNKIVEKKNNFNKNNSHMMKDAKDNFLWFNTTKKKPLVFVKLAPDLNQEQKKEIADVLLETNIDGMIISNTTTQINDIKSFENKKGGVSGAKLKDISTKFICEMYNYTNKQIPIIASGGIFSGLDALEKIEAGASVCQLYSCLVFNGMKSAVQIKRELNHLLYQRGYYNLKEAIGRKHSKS

[14] = growth modulation of vineyard yeast isolate – strain RM11-1a, OD600, basal, 24 h, primary screen (AID 1177);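 further: cultures grown under basal conditions with no added stressor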; conditions: S. cerevisiae RM11-1a growth, OD600, 24 h; higher = more signal, called active from +8 up or from −8 down
[15] = growth of efflux-deficient E. coli DRC39 – strain DRC39, OD650, 24 h, E. coli filamentation inducers, primary screen (AID 1178);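 further: growth measured as culture turbidity by optical density at 650 nm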; conditions: E. coli DRC39 acrAB, higher = more signal, called active from +8 up or from −8 down
[16] = growth of efflux-deficient E. coli DRC39 – strain DRC39, OD650, 48 h, E. coli filamentation inducers, primary screen (AID 1179);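 further: screen aims at cell division blockers that make cells filament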; conditions: E. coli DRC39 delta-acrAB growth, higher = more signal, called active from +8 up or from −8 down
[17] = viability profiling in RPMI8226 myeloma cells – cell-based, resazurin fluorescence, basal, 24 h, PK04 Diversity Set, profiling panel (AID 1180); conditions: higher = more signal;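 further: RPMI8826 multiple myeloma cell line at 5000 cells per well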
[18] = molecular target: E3 ubiquitin-protein ligase XIAP (Homo sapiens) (UniProt P98170); assay: small molecules binding XIAP protein – biophysical, small-molecule microarray, fluorescence 635 nm, primary screen (AID 1181); conditions: higher = more signal;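 further: score merges 667 nm emission and signal to noise over triplicate slides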
E3 ubiquitin-protein ligase XIAP (Homo sapiens), sequence (P98170 whole entry, looked up, the tested form may be a part): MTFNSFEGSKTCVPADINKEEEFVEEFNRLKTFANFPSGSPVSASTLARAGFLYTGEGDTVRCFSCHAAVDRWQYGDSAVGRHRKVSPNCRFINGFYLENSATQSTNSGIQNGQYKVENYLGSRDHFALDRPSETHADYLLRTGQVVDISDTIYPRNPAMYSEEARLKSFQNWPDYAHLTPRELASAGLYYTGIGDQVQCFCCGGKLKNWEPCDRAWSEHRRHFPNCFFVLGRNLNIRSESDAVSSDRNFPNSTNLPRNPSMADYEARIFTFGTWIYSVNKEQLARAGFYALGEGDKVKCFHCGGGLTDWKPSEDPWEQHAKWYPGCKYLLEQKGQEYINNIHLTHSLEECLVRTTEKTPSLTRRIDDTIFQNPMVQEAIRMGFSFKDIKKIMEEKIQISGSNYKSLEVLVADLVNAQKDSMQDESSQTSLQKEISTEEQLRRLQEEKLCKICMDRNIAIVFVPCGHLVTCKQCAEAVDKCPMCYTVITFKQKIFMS

[19] = tested on: XIP peptide (Xip251-270) binding; assay: XIP fragment 251-270 binding compounds – biochemical, small-molecule microarray, fluorescence 635/667 nm, 0.1 µg/mL protein, primary screen (AID 1182); conditions: fluorescent protein binding, 635 nm, higher = more signal, called active from +8 up or from −8 down
XIP peptide (Xip251-270) = assay: compounds binding XIP fragment 251-270 – biochemical, small-molecule microarray, fluorescence 635/667 nm, 0.5 µg/mL protein, primary screen (AID 1183); conditions: fluorescence 635 nm, higher = more signal

Row | Compound | z-score [1] | z-score [2] | z-score [3] | z-score [4] | z-score [5] | z-score [6] | z-score [7] | z-score [8] | z-score [9] | z-score [10] | z-score [11] | z-score [12] | composite z-score [13] | z-score [14] | z-score [15] | z-score [16] | z-score [17] | composite z-score [18] | composite z-score [19] | composite z-score (XIP peptide (Xip251-270))
1 | C=C(COC)C(=O)CC[C@@H](OC(=O)c1ccccc1-c1ccccc1C(=O)O)c1cccc(OCCO)c1 | 0.649 | -0.441 | -1.99 | -1.43 | 0.0537 | 0.469 (inactive) | -0.0226 | 1.4 | 1.2 (inactive) | 0.417 | -0.749 (inactive) | 0.0335 (inactive) | -0.733 (inactive) | 0.291 (inactive) | 1.16 (inactive) | 0.755 (inactive) | 0.458 | 0.109 | 0.43 (inactive) | -0.29
2 | O=c1n(-c2ccccc2)c(=O)n2n1CC(COc1ccccc1)=C1[C@@H](CCc3ccccc3)OB(O)C[C@@H]12 | 0.0728 | -0.28 | -0.0893 | -0.364 | -0.251 | 1.31 (inactive) | -0.555 | 0.615 | -0.665 (inactive) | 0.312 | -2.19 (inactive) | -0.933 (inactive) | 0.91 (inactive) | -0.424 (inactive) | 2.4 (inactive) | 1.4 (inactive) | -0.672 | -0.144 | 1.45 (inactive) | -0.0257
3 | CC(C)(C)OC(=O)CC[C@@]12N=C(c3ccc(OCCCO)cc3)O[C@@H]1c1ccccc1CN(Cc1ccccc1)C2=O | 1.52 | -1.46 | -3.12 | -4.06 | 0.528 | 0.547 (inactive) | -1.2 | -1.07 | -0.624 (inactive) | -0.232 | 1.13 (inactive) | -3.4 (inactive) | 0.714 (inactive) | 3.15 (inactive) | 1.21 (inactive) | 0.199 (inactive) | -2.12 | 0.286 | -0.127 (inactive) | 0.687
4 | NCCCCCCNC(=O)[C@@H]1C[C@@H]2C(=O)N[C@@H](Cc3ccccc3)C(=O)N2[C@@H]1c1ccc(O)cc1 | 1.09 | -0.46 | 0.0892 | -0.141 | 0.666 | -0.386 (inactive) | 0.0478 | 0.188 | 1.19 (inactive) | 0.368 | -1.77 (inactive) | 1.38 (inactive) | 0.687 (inactive) | -0.509 (inactive) | 0.236 (inactive) | 0.476 (inactive) | 1.53 | -0.305 | 0.208 (inactive) | 0.225
5 | C=C(CCCC)/C(=C/C[C@H](OC(=O)c1ccncc1)c1ccc(CO)o1)c1cnc2ccccc2c1 | 0.87 | -0.76 | -2.31 | 0.117 | 0.265 | 1.03 (inactive) | 0.519 | -0.656 | 0.274 (inactive) | 0.921 | -1.7 (inactive) | 0.511 (inactive) | -6.96 (inactive) | -0.716 (inactive) | 1.67 (inactive) | 1.01 (inactive) | 0.874 | -0.105 | 0.291 (inactive) | 0.413
6 | CCN(CC)c1ccc(N2CC=CC34O[C@@H]5C=CCOC(=O)[C@@H]5[C@H]3C(=O)N(C(C)CO)[C@@H]4C2=O)cc1 (stereo not given in full) | 0.754 | 0.0598 | 1.15 | -0.262 | 0.469 | 0.382 (inactive) | -0.809 | 0.907 | 0.924 (inactive) | 0.878 | -0.746 (inactive) | 1.3 (inactive) | -0.393 (inactive) | -0.0464 (inactive) | 1.7 (inactive) | 1.31 (inactive) | 0.587 | -0.0277 | 0.149 (inactive) | -1.73
7 | C=CC[C@@]1(C(=O)NCc2ccccc2)N=C(c2ccc(OCCCO)cc2)O[C@@H]1c1ccccc1 | 0.791 | -1.01 | -2.93 | -4.46 | 0.0411 | 1.84 (inactive) | -1.23 | 0.199 | 0.0074 (inactive) | 0.547 | -2.16 (inactive) | -0.47 (inactive) | -0.904 (inactive) | -1.23 (inactive) | 0.254 (inactive) | -0.124 (inactive) | -1.48 | 1.49 | 0.624 (inactive) | 0.784
8 | O=C(O)[C@H]1C[C@H]2C(=O)NCC(=O)N2[C@H]1c1cccc(OCCO)c1 | 0.926 | -0.59 | -1.13 | -0.319 | 1.27 | -0.116 (inactive) | -0.186 | 1.14 | -0.0876 (inactive) | 0.354 | -1.62 (inactive) | 1.21 (inactive) | -1.04 (inactive) | -1.25 (inactive) | 0.712 (inactive) | -0.057 (inactive) | 0.62 | 0.182 | 0.865 (inactive) | 0.938
9 | COc1ccc(C#Cc2ccc3c(c2)[C@]2(C(=O)N3)[C@H](c3ccc(O)cc3)N3[C@H](c4ccccc4)[C@H](c4ccccc4)OC(=O)[C@H]3[C@@H]2C(=O)N2CCN(c3ncccn3)CC2)cc1 | 1.37 | 0.385 | -0.233 | -0.474 | -0.16 | 1.57 (inactive) | -0.719 | 0.463 | 0.682 (inactive) | -0.169 | 0.0719 (inactive) | 0.95 (inactive) | 0.848 (inactive) | 0.537 (inactive) | 0.0488 (inactive) | 0.255 (inactive) | 1.19 | -0.0062 | 1.62 (inactive) | 0.388
